Experimental data from PubChem BioAssay (NCI).
Compounds without any hit were thinned out: in the full panel of roughly 83,000, 20% have a hit.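 Each cell line was grown in a 96-well plate and treated with one concentration of compound for 48 hours. Values below 10 were considered active.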 Active and inactive are the calls of the source.

Each compound was assayed on SK-MEL-2 melanoma (assay: NCI-60 one-dose screen, 48 h (100 = growth as untreated, 0 = no growth, -100 = all killed)). Conditions: 10 µM.
Protocol: Growth inhibition of the SK-MEL-2 human tumor cell line is measured as a screen for anti-cancer activity. Cells are grown in 96 well plates and exposed to the test compound for 48 hours. Compounds are tested at a single concentration, which is 10^-5 M for most compounds. The reported endpoint is percent growth (GI% or GIPRCNT), where numbers from 0 - 100% represent growth inhibition, and numbers from -100% - 0 represent cell death. For example, a value of 40 represents 60% growth inhibition. A value of 0 means no net growth occurred over the course of the experiment. A value of -40 indicates 40% of cells at the beginning of the experiment died by the end of the experiment. A value of -100 means all cells are dead at the end of the experiment.
NCI-60 Human Tumor Cell Lines Screen was performed using the standard one-dose NCI protocol, which is described in more detail at https://dtp.cancer.gov/discovery_development/nci-60/default.htm.
Compounds with GIPRCNT values below 10 were considered active. Activity score was based on GIPRCNT using the following formula: […]
Score is 0 for GIPRCNT values of 100 or above, 50 for GIPRCNT values of 0, and 100 for GIPRCNT values of -100.
`COc1cc(C2C=C(c3ccc(Cl)c(Cl)c3)N=C3SC(C)=CN32)cc(OC)c1OC` (stereo not given) was tested, and the growth was 83.4% (inactive). `CN(C)c1ccc2c(c1)OC(N)=C(C#N)C2c1ccc2c(c1)CCCN2C` (stereo not given) was tested, and the growth was 30.7% (inactive). `COc1ccc(Cn2cc3c(c2-c2cc(OC)c(OC)c(OC)c2)CCc2cnoc2-3)cc1[N+](=O)[O-]` was tested, and the growth was 43.4% (inactive). With `Cc1cc(O)c(C2=NN(c3ccc(S(N)(=O)=O)cc3)C(c3ccc(N(C)C)cc3)C2)c(C)c1Cl` (stereo not given) the growth was 92.5% (inactive). For `COc1cccc(C(=O)NNc2nc(N3CCOCC3)nc(N3CCN(C(c4ccccc4)c4ccccc4)CC3)n2)c1`, the growth was 85.3% (inactive). `CCOc1nc(-c2ccccc2)cc2c(O)c(C(=O)NC(C)C)[nH]c(=O)c12` was tested, and the growth was 126% (inactive). `Cc1[nH]nc2c(=S)[nH]c(=O)[nH]c12` was tested, and the growth was 109% (inactive). For `Cc1cccc2c(Nc3ccc(NS(C)(=O)=O)cc3)c3ccc([N+](=O)[O-])cc3nc12`, the growth was -19.1% (active). For `CC(=O)O[C@H]1CC[C@@]2(C)[C@@H](CC[C@@H]3[C@@H]2CC[C@]2(C)C=C(C=O)C[C@@H]32)C1`, the growth was 73.7% (inactive). In the case of `Nc1ncncc1-c1ccc(F)cc1`, the growth is reported as 132% (inactive). With `COc1ccc(-c2nc(NC(=O)CS(=O)(=O)c3ccc(F)cc3)sc2C)cc1` the growth was 72.7% (inactive). For `O=C1/C(=C/c2ccc(O)cc2)Cc2ccc(Cl)cc21`, the growth was 93% (inactive). `Cc1ccc(S(=O)(=O)Nc2cccc3[nH]c(C(F)(F)F)nc23)cc1` was tested, and the growth was 2.59% (active). `Fc1ccc2[nH]c3c(NCCCN4CCOCC4)ncnc3c2c1` was tested, and the growth was 65.7% (inactive). `CCOC(=O)c1ccc(NC(=O)Nc2nncs2)cc1` was tested, and the growth was 37.4% (inactive). For `CCN(CC)CCn1c(=N)n(CC(O)c2ccc(Cl)c(Cl)c2)c2ccccc21` (stereo not given), the growth was 96.8% (inactive). `CCOC(=O)c1cc(-c2ccccc2)nc(N)n1` was tested, and the growth was 110% (inactive). For `CC(=O)c1c(O)cc2c3c1OC(C)(C)C1CCC(C)(CC31)O2` (stereo not given), the growth was 99.2% (inactive). `N#CN1CC[C@H](C(=O)Nc2ncc(-c3ccncc3)s2)C1` was tested, and the growth was -36.1% (active). For `COc1ccc(-c2csc(NC(=O)CO[N+](=O)[O-])n2)cc1`, the growth was 81.6% (inactive). `FC(F)(F)c1ccc(-c2cnc(Br)nc2NC2CCCCCC2)cc1` was tested, and the growth was 13.2% (inactive). In the case of `O=C(CCl)N1c2ccccc2Sc2ccc3ccccc3c21`, the growth is reported as -25.5% (active). In the case of `CCOC(=O)C(=O)Cc1cccnn1`, the growth is reported as 103% (inactive). With `Nc1ccc(C2=CC(c3ccc(Cl)cc3)N3C=CSC3=N2)cc1` (stereo not given) the growth was -49.9% (active). With `Cc1cc(=O)oc2cc(OCc3cn(CC(O)CO)nn3)ccc12` (stereo not given) the growth was 115% (inactive). With `Cc1cnc(C=O)c2cccc([N+](=O)[O-])c12` the growth was 102% (inactive). In the case of `C=CCOc1ccc2c(c1)CC=C1[C@@H]2CC[C@]2(C)C(=O)/C(=N/O)C[C@@H]12`, the growth is reported as 106% (inactive). In the case of `FC(F)(F)c1ccc(-c2nc(-c3nc4cc(Cl)c(Cl)cc4[nH]3)c3ccccn23)cc1`, the growth is reported as 68.6% (inactive). With `NC1CCC(Nc2nc(NCc3ccc(-c4ccccc4O)nc3)c3ncn(C4CCCC4)c3n2)CC1` (stereo not given) the growth was -81.4% (active). For `COc1ccc(-c2[nH]ncc2/C=C/c2cc(C(F)(F)F)[nH]c(=O)n2)cc1`, the growth was 82.9% (inactive). With `CC1(CO)CCCC12OCCO2` (stereo not given) the growth was 95.2% (inactive). In the case of `C[N+]1(CC2CO2)CCCCCC1` (stereo not given), the growth is reported as 118% (inactive). In the case of `CCCCCCCOc1cccc(/C=C2/C(=O)N=C3SCCCN32)c1`, the growth is reported as 83% (inactive). `COc1ccc(-c2nc(SCC(=O)c3ccc(Br)cc3)[nH]c(=O)c2C#N)cc1` was tested, and the growth was 103% (inactive). In the case of `CC(C)c1[nH]nc2c(NCc3ccc(-c4ccccn4)cc3)nc(SCCN(C)C)nc12`, the growth is reported as -65.6% (active). In the case of `O=C(Nc1cccc(F)c1)Nc1cccc(Cl)c1`, the growth is reported as 101% (inactive). For `CCOC(=O)Nc1ccc2c(c1)C(=O)N(CC)c1ccccc1O2`, the growth was 14.6% (inactive). With `Cc1nc2sccn2c1-c1csc(Nc2cccc(Cl)c2C)n1` the growth was 43.8% (inactive). `COc1ccc(C2C=C(c3ccc(Cl)cc3)N=C3SC=CN32)c(Br)c1` (stereo not given) was tested, and the growth was 85.3% (inactive). In the case of `COc1cc2ccnc(C=O)c2cc1OC`, the growth is reported as 83.2% (inactive).
